# Records with an inconclusive call do not appear. Active and inactive are the calls of the source. How the source made its calls: active means hit-call score of the fitted dose curve at least 0.9, where 1 is the maximum; inconclusive means response in the unintended direction; inactive means score below 0.9.
# Key:
# [1] = TOX21_p53_BLA_p2_viability: Viability Assessment in the Tox21 HCT-116 p53 Agonism Beta-lactamase Assay, Phase 2 (AID 2283591);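 further: actives lower the ATP signal meaning cytotoxicity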
# Summary of the method: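 HCT-116 p53-bla cells (4000/well) rested 5 h at 37C, then received compounds in DMSO (217-fold dilution) for 16 h at 37C, 5% CO2. After the CCF4 read, CellTiter-Glo was added; ATP luminescence was read after 30 min at room temperature.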
# [2] = TOX21_p53_BLA_p3_viability: Viability Assessment in the Tox21 HCT-116 p53 Agonism Beta-lactamase Assay, Phase 3 (AID 2283593);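 further: cells exposed to compound for 16 h before reading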
# Summary of the method: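 HCT-116 cells (4000/well) rested 5 h at 37C, then got DMSO compounds by pin tool (217-fold dilution) for 16 h at 37C, 5% CO2. After the bla read, CellTiter-Glo was added and luminescence read at 30 min, room temperature.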
# [3] = TOX21_p53_BLA_p4_viability: Viability Assessment in the Tox21 HCT-116 p53 Agonism Beta-lactamase Assay, Phase 4 (AID 2283597);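 further: hits lower the luminescence signal meaning cytotoxicity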
# Summary of the method: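 4000 HCT116 cells per well; 5 h attachment; compounds from DMSO, 217-fold dilution; 16 h at 37C. Then CCF4-AM, 2 h RT, followed by CellTiter-Glo, 30 min RT, luminescence. Decrease = cytotoxicity.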
# [4] = target: Cellular tumor antigen p53 (Homo sapiens) (UniProt P04637); experiment: TOX21_p53_BLA_p5_ratio: Tox21 HCT-116 p53 Agonism Beta-lactamase Assay, Ratio, Phase 5 (AID 2283599)
# Summary of the method: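 HCT-116 cells carrying a p53-inducible beta-lactamase reporter were seeded at 4000 cells/well and dosed after 5 h with compound in DMSO (217-fold dilution). After 16 h at 37C, CCF4-AM substrate was added for 2 h, and the 460/530 nm emission ratio was scored as gain-of-signal versus DMSO.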
# PGR (gene 5241) [5] = target: PGR (gene 5241) (UniProt P06401); experiment: TOX21_PR_BLA_Followup_Antagonist_ratio: Tox21 HEK293 Progesterone Receptor (PR) Antagonism Beta-lactamase Follow-Up Assay, Ratio (AID 2283934)
# Summary of the method: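 Read-out: blue/green beta-lactamase FRET ratio (cleaved ch2 over uncleaved ch1), fitted relative to DMSO baseline. Cells: PR-UAS-bla HEK293T, GAL4-UAS reporter, stimulated with 1 nM R5020 final; 16 hr compound exposure, 37C.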
# [6] = TOX21_PR_BLA_Followup_Agonist_viability: Viability Assessment in the Tox21 HEK293 Progesterone Receptor (PR) Agonism Beta-lactamase Follow-Up Assay (AID 2283935);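 further: signal loss means lower viability so actives are cytotoxic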
# Summary of the method: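 Luminescent ATP quantitation (CellTiter-Glo, 30 min, room temperature) in the same wells as the beta-lactamase read, on PR-UAS-bla HEK293T cells exposed to compound for 16 hr at 37C in 2% charcoal-stripped serum.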
# [7] = TOX21_PR_BLA_Followup_Antagonist_viability: Viability Assessment in the Tox21 HEK293 Progesterone Receptor (PR) Antagonism Beta-lactamase Follow-Up Assay (AID 2283936);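 further: cells exposed to compound with R5020 agonist for 16 h; hits lower the luminescence signal meaning cytotoxicity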
# Summary of the method: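 PR-UAS-bla HEK293T cells in medium with 2% charcoal-stripped FBS were treated with compounds plus R5020 for 16 hr at 37C. After the beta-lactamase read, CellTiter-Glo was added to the same wells and luminescence read after 30 min at room temperature.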
# PGR (gene 5241) [8] = target: PGR (gene 5241) (UniProt P06401); experiment: TOX21_PR_LUC_Followup_Antagonist: Tox21 HEK293 Progesterone Receptor (PR) Antagonism Luciferase Follow-Up Assay (AID 2283938);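 further: curve fitted upward as signal gain over DMSO baseline despite antagonist label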
# Summary of the method: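 HEK293-PR-A-luc cells, 3,000/well, preincubated 5 h at 37C before compound addition in DMSO; 16 h compound exposure at 37C. ONE-Glo luciferase luminescence read after 30 min at room temperature, fitted relative to DMSO baseline.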
# [9] = TOX21_PR_LUC_Followup_Agonist_viability: Viability Assessment in the Tox21 HEK293 Progesterone Receptor (PR) Agonism Luciferase Follow-Up Assay (AID 2283941);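 further: loss of signal means cytotoxicity so actives lower viability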
# Summary of the method: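 Cytotoxicity counter-screen: ATP content by CellTiter-Glo luminescence, loss of signal = reduced viability. HEK293-PR-A-luc, 3,000 cells/well, compound exposure 16 h, 37C.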
# [10] = TOX21_p53_BLA_p5_viability: Viability Assessment in the Tox21 HCT-116 p53 Agonism Beta-lactamase Assay, Phase 5 (AID 2283600)
# Summary of the method: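 Decreased CellTiter-Glo luminescence denotes lost viability. Exposure: 16 h at 37C, 5% CO2, with compounds from DMSO stocks diluted 217-fold in wells of 4000 cells.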
# [11] = target: Cellular tumor antigen p53 (Homo sapiens) (UniProt P04637); experiment: TOX21_p53_BLA_p4_ratio: Tox21 HCT-116 p53 Agonism Beta-lactamase Assay, Ratio, Phase 4 (AID 2283601)
# Summary of the method: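 HCT116 cells carrying an inducible beta-lactamase reporter were plated at 4000 cells/well, rested 5 h, then exposed to compounds in DMSO (217-fold dilution) for 16 h at 37C. CCF4-AM substrate was loaded 2 h at room temperature; 460/530 nm emission ratio scored gain-of-signal versus DMSO.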
# [12] = target: Cellular tumor antigen p53 (Homo sapiens) (UniProt P04637); experiment: TOX21_p53_BLA_p3_ratio: Tox21 HCT-116 p53 Agonism Beta-lactamase Assay, Ratio, Phase 3 (AID 2283596)
# Summary of the method: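 Cells were seeded at 4000/well, rested 5 h at 37C, then dosed with DMSO compound solutions (217-fold dilution) for 16 h. CCF4-AM substrate was loaded for 2 h at room temperature, and the 460/530 nm emission ratio was fitted for gain of signal versus DMSO.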
# Sequence of Cellular tumor antigen p53 (Homo sapiens) (P04637 whole entry, looked up): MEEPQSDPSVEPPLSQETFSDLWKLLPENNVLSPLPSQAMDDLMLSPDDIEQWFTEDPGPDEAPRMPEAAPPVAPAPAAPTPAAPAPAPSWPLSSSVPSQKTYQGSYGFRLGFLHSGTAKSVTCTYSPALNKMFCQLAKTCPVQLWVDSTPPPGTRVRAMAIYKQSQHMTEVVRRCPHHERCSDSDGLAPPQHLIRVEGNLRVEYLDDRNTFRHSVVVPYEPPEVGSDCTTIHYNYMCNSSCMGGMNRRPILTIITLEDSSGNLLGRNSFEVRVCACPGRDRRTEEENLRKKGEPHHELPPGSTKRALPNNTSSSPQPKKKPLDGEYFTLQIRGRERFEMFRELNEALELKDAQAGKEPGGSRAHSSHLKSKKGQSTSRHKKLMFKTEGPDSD
# Sequence of PGR (gene 5241) (P06401 whole entry, looked up, the tested form may be a part): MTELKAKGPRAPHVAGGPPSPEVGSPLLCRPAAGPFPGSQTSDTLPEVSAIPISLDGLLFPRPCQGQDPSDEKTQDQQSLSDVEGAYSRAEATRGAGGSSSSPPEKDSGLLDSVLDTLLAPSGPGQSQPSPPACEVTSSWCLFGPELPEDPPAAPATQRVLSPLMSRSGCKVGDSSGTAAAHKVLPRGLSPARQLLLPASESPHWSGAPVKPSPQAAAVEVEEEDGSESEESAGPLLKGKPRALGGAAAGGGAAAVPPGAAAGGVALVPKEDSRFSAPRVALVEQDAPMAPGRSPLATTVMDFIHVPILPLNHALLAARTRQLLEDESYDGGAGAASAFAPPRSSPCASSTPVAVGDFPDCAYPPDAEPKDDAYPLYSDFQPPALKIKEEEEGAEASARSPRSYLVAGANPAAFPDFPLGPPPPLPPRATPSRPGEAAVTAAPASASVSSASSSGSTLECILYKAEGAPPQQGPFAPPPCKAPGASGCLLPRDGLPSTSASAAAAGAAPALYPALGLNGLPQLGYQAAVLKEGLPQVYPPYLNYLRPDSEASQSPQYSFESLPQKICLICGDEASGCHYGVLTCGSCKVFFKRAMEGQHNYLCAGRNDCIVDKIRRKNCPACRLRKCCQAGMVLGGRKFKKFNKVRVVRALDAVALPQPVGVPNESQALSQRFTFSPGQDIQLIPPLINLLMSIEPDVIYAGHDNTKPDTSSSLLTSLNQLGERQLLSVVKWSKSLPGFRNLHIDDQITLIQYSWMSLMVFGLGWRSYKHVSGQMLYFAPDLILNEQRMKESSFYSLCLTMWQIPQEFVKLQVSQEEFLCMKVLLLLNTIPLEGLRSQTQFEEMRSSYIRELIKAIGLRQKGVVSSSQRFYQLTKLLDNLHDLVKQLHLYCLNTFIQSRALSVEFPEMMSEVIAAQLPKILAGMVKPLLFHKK
compound,measurement,setting,value
C[C@]12CC[C@H]3[C@@H](CCC4=CC(=O)CC[C@@H]43)[C@@H]1CC[C@@H]2O,outcome,[1],inactive
same,outcome,[2],inactive
same,outcome,[3],inactive
same,outcome,[4],inactive
same,outcome,PGR (gene 5241) [5],inactive
same,outcome,[6],inactive
same,outcome,[7],inactive
same,outcome,PGR (gene 5241) [8],inactive
same,outcome,[9],inactive
Cc1cc(C)cc(C(=O)OC2C[C@H]3CC[C@@H](C2)N3C)c1 (some centres undefined),outcome,[1],inactive
same,outcome,[2],inactive
same,outcome,[3],inactive
same,outcome,[10],inactive
same,outcome,[11],inactive
N#C/C(N)=C(/N)C#N,outcome,[1],inactive
same,outcome,[2],inactive
same,outcome,[12],inactive
same,outcome,[10],inactive
same,outcome,[11],inactive
CCCN(CCC)C(=O)Cc1c(-c2ccc(Cl)cc2)nc2ccc(Cl)cn12,outcome,[1],inactive
same,outcome,[2],inactive
same,outcome,[3],inactive
same,outcome,[10],inactive
same,outcome,[11],inactive
[O]=[Cr](=[O])([OH])[O][Cr](=[O])(=[O])[OH],AC50,[1],15.1 µM (active) [middle of 4 runs]
same,AC50,[2],11.4 µM (active) [middle of 4 runs]
same,AC50,[3],18.4 µM (active) [middle of 4 runs]
same,AC50,[4],13.2 µM (active) [middle of 4 runs]
same,AC50,[10],28.1 µM (active) [middle of 4 runs]
same,AC50,[11],13.6 µM (active) [middle of 4 runs]
NC(=O)CI,outcome,[1],inactive
same,outcome,[2],inactive
same,outcome,[12],inactive
same,outcome,[4],inactive
same,outcome,[11],inactive
C=C1CC[C@@]2(O)[C@H]3Cc4ccc(O)c5c4[C@@]2(CCN3CC2CC2)[C@H]1O5,outcome,[1],inactive
same,outcome,[2],inactive
same,outcome,[12],inactive
same,outcome,[11],inactive
